In the library only some 0.99% were active in any assay of this set; here they are far more common.
TRHR agonist-1 – agonists of human TRH receptor. TRHR cells, calcium flux fluo-8, FDSS agonist mode. activation, % at 2 µM. P34981. actives 0.18% (n = 360,000); in the data active means activation above about 30%
Target sequence (P34981 whole entry, looked up): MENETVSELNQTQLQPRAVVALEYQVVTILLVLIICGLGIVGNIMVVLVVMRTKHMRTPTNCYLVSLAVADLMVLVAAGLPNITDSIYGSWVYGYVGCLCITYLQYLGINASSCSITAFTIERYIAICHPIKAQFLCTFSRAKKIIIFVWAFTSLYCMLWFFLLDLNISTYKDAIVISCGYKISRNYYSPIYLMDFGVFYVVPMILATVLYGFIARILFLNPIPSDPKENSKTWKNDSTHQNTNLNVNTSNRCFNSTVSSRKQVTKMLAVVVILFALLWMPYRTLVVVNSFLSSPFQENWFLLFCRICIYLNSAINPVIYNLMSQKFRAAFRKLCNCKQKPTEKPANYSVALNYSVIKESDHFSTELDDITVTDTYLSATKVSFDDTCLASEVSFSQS
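Read-out: compound-evoked intracellular calcium rise in TRHR cells, fluo-8 dye, kinetic FDSS fluorescence at 1 s/cycle following a 10-cycle baseline. Cells cultured overnight before dye loading (30 min–1.5 h, RT).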
TRPV1 PAM – enhances activation of the human vanilloid receptor TRPV1; Q8NER1; TRPV1-expressing cells, Fluo-8 calcium influx, capsaicin EC20 potentiation; potentiation, % at 8.33 µM; actives 0.02% (n = 320,000); in the data active means potentiation above about 80%; inconclusive means between about 30% and that limit
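Fluo-8 calcium influx in TRPV1-expressing cells, kinetic read (ex 480/em 520 nm). Compound added and read 3 min for agonist activity, followed by capsaicin at EC20 final and 2 min further read for enhancement.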
TRPML1 agonist – human mucolipin-1 channel agonism; TRPML1-expressing cells, Ca2+ dye fluorescence, FDSS; activation, % (test concentration not listed); actives 0.12% (n = 410,000); AID 624414; in the data active means activation above about 50%; inconclusive means mostly about 30% to 49%
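Tet-induced TRPML1-DL cells, 1,500 per well, cultured overnight, were loaded with a no-wash Ca2+ dye for 45–90 min. Calcium fluorescence was recorded on the FDSS for 110 s after compound addition, before the EC80 agonist (4 uM 54-4) was added.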
TRPV1 agonist – human TRPV1 agonism | Q8NER1 | TRPV1-expressing cells, Fluo-8 calcium influx, agonist mode | activation, % at 8.33 µM | actives 0.19% (n = 320,000); in the data active means activation above about 80%; inconclusive means between about 30% and that limit
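TRPV1-expressing cells were cultured overnight at 35.5C and loaded with Fluo-8 calcium dye for 40 to 90 min at room temperature. After a 10 s baseline, compound was added and calcium influx was read kinetically for 3 min (ex 480/em 520 nm).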
TRHR enhancer-1 – TRH receptor (human) allosteric enhancement | P34981 | TRHR cells, fluo-8 calcium fluorescence, EC20 TRH enhancement | enhancement, % at 2 µM | actives 0.66% (n = 360,000); in the data active means enhancement above about 30%
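TRHR-expressing cells loaded with fluo-8 calcium dye were read kinetically (ex 480/em 530) during compound addition, then stimulated with an EC20 of TRH (10 nM final). Enhancement of the Gq-mediated intracellular calcium response was scored.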
TRPML1 inh – blocks the human TRPML1 channel. Q9GZU1. TRPML1-inducible cells, Ca2+ dye fluorescence, FDSS; stronger effect = lower value; inhibition of EC80 agonist-evoked calcium signal. actives 0.02% (n = 390,000). activity change, negative = inhibition, % (no concentration beside the values); in the data active means activity change below about -50%; inconclusive means between about -30% and that limit;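 further: stimulus is agonist 54-4 at its EC80 concentration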
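Calcium fluorescence in TRPML1-DL cells induced overnight with Tet: a 110 s read after compound pin addition, then a 110 s antagonist read after challenge with 54-4 at 4 uM final (EC80).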
TRHR enhancer-2 – human TRH receptor allosteric enhancement confirmation. TRH receptor cell assay, enhancer confirmation qHTS. activity change, negative = inhibition, % at 46.1 µM. shares compounds with TRHR enhancer-1. 970 tested, under 10 active;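 further: compound effect scored on response to added TRH at EC20 of 10 nM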
TRHR agonist-2 – human TRH receptor agonism confirmation. shares compounds with TRHR enhancer-1. TRHR-expressing cells, agonist activation read-out. Potency, µM (top dose mostly 46.1 µM), usual class: activators. actives 8% (n = 970). AID 493078; further: nearly all actives have a fitted effect of over 75% in size
Hits are given with their value; . = inactive; ? = inconclusive; / = no result given. Unless noted, the call rests on the fitted dose curve; in most records, active means well fitted curve in the direction sought with a large enough effect; inconclusive means small, poorly fitted or top-dose-only effect, or another doubt; inactive means no such curve, though single readings can be large; an effect the other way counts as inactive or inconclusive.

SMILES | TRHR agonist-1 | TRPV1 PAM | TRPML1 agonist | TRPV1 agonist | TRHR enhancer-1 | TRPML1 inh | TRHR enhancer-2 | TRHR agonist-2
Cc1ccc2c(NC(=O)c3ccco3)cccc2n1 | . | . | . | . | 42 | . | . | .
C=C1C=C(C(F)F)n2ncc(C(=O)N3CCN(c4ccccc4)CC3)c2N1 | / | / | . | / | / | / | / | /
Cc1ccc(C(=O)NCc2nnc(SCC(=O)NC(C)c3ccccc3)n2C)cc1 (stereo not given) | . | . | . | . | 43 | . | . | .
CC1CCCC(C)N1C(=O)CN1C(=O)NC2(CCOc3ccccc32)C1=O (stereo not given) | . | . | . | . | 45 | . | . | .
O=C(Cc1ccccc1)NCCCNC(=O)Cc1ccccc1 | / | / | . | / | / | . | / | /
Oc1sc(C=Nc2ccc(F)cc2)c2ccccc12 | . | . | . | . | . | . | / | /
C/C(CC(=O)Nc1cccc(C(F)(F)F)c1)=N\NC(=O)Cc1ccccc1 | . | . | . | . | 58 | . | . | .
CC(=O)Nc1ccc(S(=O)(=O)N2CCOCC2)cc1 | . | . | . | . | . | . | / | /
Cn1nnnc1Sc1ncnc2scc(I)c12 | . | / | / | / | . | / | / | /
CC(=O)N/C(=C/c1ccccc1)c1ccncc1 | / | / | . | / | / | / | / | /
CCOc1cccc(C2C=C(c3ccc4c(c3)OCO4)NC(c3ccccc3Cl)N2)c1O (stereo not given) | / | / | . | / | / | / | / | /
C/C(=N/Nc1ccc([N+](=O)[O-])cc1)c1ccc(C)cc1C | . | . | . | . | . | . | / | /
Cc1nc2cc3ccccc3cc2n1C | . | . | . | . | . | . | / | /
NC(=O)CN1C(=O)NC(c2ccccc2)(c2ccccc2)C1=O | . | . | . | . | . | . | / | /
CCCC(=O)NCCCc1nc2ccccc2n1C(C)C | . | . | . | . | 47 | . | . | .
O=C(Cc1ccc(Cl)cc1)Nc1ccccc1C(=O)N1CCCC1 | . | . | . | . | 70.3 | . | ? | .
CCc1ccc(C(=O)NCC2COc3ccccc3O2)o1 (stereo not given) | . | . | . | . | 60 | . | . | .
CCOC(=O)c1cc(CC)sc1NC(=O)COC(=O)c1ccccn1 | 35.7 | . | . | . | . | . | . | .
Cc1ccccc1OCC(O)CN1CCN(c2ccc(Cl)cc2)CC1 (stereo not given) | . | . | . | . | 51 | . | . | .
Cc1ccc(S(=O)(=O)NCCNC(=O)c2ccccc2)cc1 | . | . | . | . | . | . | / | /
COc1ccc(N/N=C(\C#N)C(N)=O)cc1 | . | . | . | . | 45 | . | . | .
CCCCN(CCC#N)c1ccc(/C=C/c2ccnc3ccccc23)cc1 | / | / | . | / | / | / | / | /
CCOc1ccccc1N1CC(C(=O)Nc2cccc(S(=O)(=O)N3CCCCC3)c2)CC1=O (stereo not given) | . | . | . | . | 74 | . | . | .
CCOc1nc(C#N)nc(N(c2ccccc2)c2ccccc2)n1 | / | / | . | / | / | / | / | /
Cc1[nH]ccc(=O)c1OCc1c(Cl)cccc1Cl | . | . | . | . | . | . | / | /
O=C(OCc1ccccc1)N1CCN(/[N+]([O-])=N/Oc2ccc([N+](=O)[O-])cc2[N+](=O)[O-])CC1 | / | / | . | / | / | . | / | /
CCCCCCC[n+]1ccc(/C=C/c2c(C)[nH]c3ccccc23)c2ccccc21 | / | / | . | / | / | / | / | /
O=C(C[n+]1cccc(Br)c1)c1ccc(Br)cc1 | / | / | . | / | / | / | / | /
CCOC(=O)C1CCCN(c2nc3ccccc3nc2C(C#N)C(=O)OC(C)C)C1 (stereo not given) | 42.4 | . | . | ? | . | . | . | ?
Nc1c(S(=O)(=O)c2ccccc2)c2nc3ccccc3nc2n1Cc1ccco1 | . | . | . | . | . | . | . | ?
